Reference: PubChem BioAssay (NCI)
The panel holds about 79,000 compounds, 15% with a hit somewhere; the sample as a whole holds those more often. A number with no mark means an inactive call. Activity calls are given as the source filed them. No stated cut-off is given here; in the data, active means growth inhibition above about 70%; inactive means the rest.

Assays:
[1] = NCI Yeast Anticancer Drug Screen. Data for the rad50 strain (AID 155);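 further: 0% = growth of vehicle-only cultures of the same strain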; conditions: S. cerevisiae rad50 strain growth inhibition, stronger effect = higher value
Summary of the method: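 Inhibition values express reduced yeast growth in compound-treated cultures relative to vehicle-treated controls.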

[2] = NCI Yeast Anticancer Drug Screen. Data for the mec2-1 strain (AID 157); conditions: S. cerevisiae mec2-1 strain, stronger effect = higher value
Summary of the method: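 Test agents were screened against the mec2-1 yeast strain, with defined DNA repair or cell cycle alteration. Growth was scored as inhibition against vehicle-only controls.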

[3] = NCI Yeast Anticancer Drug Screen. Data for the sgs1 mgt1 strain (AID 161);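 further: 0% = growth of cultures given vehicle only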; conditions: S. cerevisiae sgs1 mgt1 strain, stronger effect = higher value
Summary of the method: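 Mutant yeast exposed to compound; growth scored against vehicle-only wells.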

[4] = NCI Yeast Anticancer Drug Screen. Data for the cln2 rad14 strain (AID 165);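 further: 0% = growth equal to vehicle treated cultures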; conditions: S. cerevisiae cln2 rad14 strain, stronger effect = higher value
Summary of the method: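 Growth of compound-exposed yeast (cln2 rad14 genotype) measured and expressed as inhibition relative to vehicle.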

[5] = NCI Yeast Anticancer Drug Screen. Data for the bub3 strain (AID 167); conditions: S. cerevisiae bub3 mutant strain, stronger effect = higher value
Summary of the method: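 Steps: expose the mutant yeast strain to compound; grow alongside vehicle-treated cultures; measure growth; express inhibition against the vehicle cultures.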

[6] = NCI Yeast Anticancer Drug Screen. Data for the mlh1 rad18 strain (AID 175); conditions: S. cerevisiae mlh1 rad18 strain growth inhibition, stronger effect = higher value
Summary of the method: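 In this whole-cell yeast screen, a strain with altered DNA damage repair is challenged with compound, and its growth is measured against matched vehicle-treated controls.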

[7] = at 5.0 µM (retest, dose inferred, filed as 0.5)
[8] = at 50.0 µM (retest, dose inferred, filed as 5.0)

Row | SMILES | growth inhibition [1, 7] | growth inhibition [1, 8] | growth inhibition ([1]; at 50.0 µM) | growth inhibition [2, 7] [%] | growth inhibition [2, 8] | growth inhibition ([2]; at 50.0 µM) | growth inhibition [3, 7] [%] | growth inhibition [3, 8] | growth inhibition ([3]; at 50.0 µM) | growth inhibition [4, 7] [%] | growth inhibition [4, 8] | growth inhibition ([4]; at 50.0 µM) | growth inhibition [5, 7] | growth inhibition [5, 8] | growth inhibition ([5]; at 50.0 µM) | growth inhibition [6, 7] | growth inhibition [6, 8] | growth inhibition ([6]; at 50.0 µM)
1 | CCC(=O)[O][Bi]([c]1ccccc1)[c]1ccccc1 | 79% (active) | 96% (active) | 90.2% (active) | 58 | 97% (active) | 92.4% (active) | 68 | 97% (active) | 92.5% (active) | 49 | 95% (active) | 90% (active) | 81% (active) | 96% (active) | 91.5% (active) | 85% (active) | 97% (active) | 90% (active)
2 | Cn1c(=S)c2[nH]c(SCCN3CCOCC3)nc2n(C)c1=O | 18% | 81% (active) | 98.5% (active) | 20 | 70% (active) | 99.5% (active) | 31 | 72% (active) | 99.4% (active) | 3 | 59% | 61% | 30% | 83% (active) | 99% (active) | 15% | 90% (active) | 98.7% (active)
3 | CC1=C(C(=O)Nc2cc(C)ccc2C)C(c2cccc([N+](=O)[O-])c2)C(C(=O)Nc2cc(C)ccc2C)=C(C)N1 | 8% | 49% | -12.3% | 19 | 72% (active) | 34.5% | 19 | 34% | 26.7% | 5 | 61% | 19.2% | 17% | 74% (active) | 29.6% | 17% | 65% | 31.6%
4 | CN1CCN(C2=C(Cl)C3(OCCS3)C(F)(F)C2(F)F)CC1 (stereo not given) | -1% | -42% | 34.1% | 26 | 53% | 34.2% | 15 | 58% | 53.7% | 1 | 29% | 49.2% | 5% | 22% | 39.9% | 20% | 68% | 48.1%
5 | CCCc1cc(=O)oc2c3c(c4c(c12)OC(C)(C)CC4)O[C@H](C)[C@H](C)C3=O | -7% | 99% (active) | 88.5% (active) | -18 | 99% (active) | 91.6% (active) | -12 | 99% (active) | 88.2% (active) | -6 | 98% (active) | 90.3% (active) | -18% | 99% (active) | 91.1% (active) | -5% | 99% (active) | 84.7% (active)
6 | COc1ccccc1CN1CCCN(Cc2ccccc2OC)C1c1cc(Cl)cc(Cl)c1O | 16% | 93% (active) | 69.2% | 11 | 100% (active) | 15.3% | 19 | 99% (active) | 97.5% (active) | -2 | 97% (active) | 6.2% | 4% | 98% (active) | 9.3% | 52% | 99% (active) | 78.6% (active)
7 | O=C(c1cccs1)N(C(=S)N1CCN(c2ccccn2)CC1)C1CCCCC1 | 4% | 66% | 54.5% | -8 | 61% | 54.8% | 8 | 31% | 67.2% | 15 | 44% | 38.8% | 2% | 31% | 68.6% | 8% | 29% | 49.6%
8 | C[n+]1cccc2c1-c1ccccc1C2=O | 6% | 22% | -2.25% | -1 | 22% | 1.6% | 3 | 8% | 8.15% | -3 | 1% | 39.5% | -2% | 9% | 11.1% | 2% | 28% | 16.1%
9 | CC1=Nc2ccccc2/C1=C\c1c(C)[nH]c2ccccc12 | 33% | 96% (active) | 83% (active) | 39 | 98% (active) | 86.8% (active) | 38 | 97% (active) | 85.2% (active) | 10 | 96% (active) | 74.3% (active) | 53% | 97% (active) | 87.8% (active) | 58% | 94% (active) | -32.6%
10 | N#CC1Sc2ccccc2N1C(=O)c1ccccc1 (stereo not given) | -2% | 3% | 96.6% (active) | -15 | -6% | 91% (active) | -2 | -19% | 93% (active) | -12 | -19% | 78% (active) | -10% | 4% | 84.2% (active) | -12% | -5% | 98% (active)
